Reference: PubChem BioAssay (NCI)
The panel holds about 83,000 compounds, 20% with a hit somewhere; the sample as a whole holds those more often.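 Single-concentration screen, 48 h exposure, 96-well plates. Endpoint: percent growth. Below 10 = active.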 A number with no mark means an inactive call. Active and inactive are the calls of the source.

Key:
Assay in all cases: NCI-60 one-dose screen, 48 h (100 = growth as untreated, 0 = no growth, -100 = all killed)
NCI-H23 lung = conditions: 10 µM unless noted
NCI-H226 lung = conditions: 10 µM unless noted
NCI-H322M lung = conditions: 10 µM unless noted
NCI-H460 lung = conditions: 10 µM unless noted
HOP-92 NSCLC = conditions: 10 µM
NCI-H522 lung = conditions: 10 µM
A549/ATCC NSCLC = conditions: 10 µM unless noted
786-0 renal = conditions: 10 µM unless noted
COLO 205 colon = conditions: 10 µM unless noted
DU-145 prostate = conditions: 10 µM unless noted
K-562 leukemia = conditions: 10 µM unless noted
MALME-3M melanoma = conditions: 10 µM unless noted
MDA-MB-231 breast = conditions: 10 µM unless noted
RXF 393 renal = conditions: 10 µM unless noted
SF-268 CNS = conditions: 10 µM unless noted
SF-295 CNS = conditions: 10 µM unless noted
SF-539 CNS = conditions: 10 µM unless noted
UACC-257 melanoma = conditions: 10 µM unless noted
M14 melanoma = conditions: 10 µM unless noted

| SMILES | growth (NCI-H23 lung) | growth (NCI-H226 lung) | growth (NCI-H322M lung) | growth (NCI-H460 lung) | growth (HOP-92 NSCLC) | growth (NCI-H522 lung) | growth (A549/ATCC NSCLC) | growth (786-0 renal) | growth (COLO 205 colon) | growth (DU-145 prostate) | growth (K-562 leukemia) | growth (MALME-3M melanoma) | growth (MDA-MB-231 breast) | growth (RXF 393 renal) | growth (SF-268 CNS) | growth (SF-295 CNS) | growth (SF-539 CNS) | growth (UACC-257 melanoma) | growth (M14 melanoma) |
| --- | --- | --- | --- | --- | --- | --- | --- | --- | --- | --- | --- | --- | --- | --- | --- | --- | --- | --- | --- |
| Nc1cc(N)c2nc(-c3ccccc3)c(NCCc3ccc(Cl)c(Cl)c3)nc2c1 | -63.9% (active) | -76.2% (active) | -91.7% (active) | -10.9% (active) | -78.5% (active) | -72.1% (active) | -62.8% (active) | -97.9% (active) | -62.4% (active) | -98.6% (active) | -16.9% (active) | -93.3% (active) | -71.1% (active) | -94.3% (active) | 0.859% (active) | -74.2% (active) | -96.7% (active) | 5.16% (active) | – |
| Oc1ccccc1\C=N/N=C/C=C/c1ccccc1 | 92.7% | 103% | 98.6% | 99% | 103% | 87.4% | 105% | 111% | 108% | 105% | 82.9% | 102% | 67.1% | 117% | 88.9% | 98.4% | 104% | 107% | – |
| Oc1ccc(CN(Cc2ccc(C(F)(F)F)cc2)Cc2ccc(O)c3ncccc23)c2cccnc12 | 17.4% | 18.3% | 31.5% | 1.74% (active) | -3.41% (active) | 3.25% (active) | 1.19% (active) | 11.4% | 19.6% | 24.1% | 8.17% (active) | 23.7% | 48.4% | 11.2% | 25.6% | 6.95% (active) | 15.2% | -27.7% (active) | 3.46% (active) |
| O=C(O)CC1Cc2ccccc2C1C(=O)O (stereo not given) | 93.5% | 102% | 113% | 106% | 108% | 95.9% | 103% | 105% | 114% | 106% | 91.5% | 103% | 105% | 105% | 100% | 100% | 99.1% | 107% | 95.9% |
| O=C1/C(=N\c2cc(=O)[nH]n2S(=O)(=O)c2ccccc2)Nc2ccccc21 | 107% | 92.4% | 105% | 105% | 89.6% | 96.7% | 111% | 106% | 114% | 108% | 98.7% | 95.1% | 96.5% | 101% | 97.6% | 101% | 94.8% | 123% | 91.1% |
| CCCCCCCCC1OC1CCCCCCCC(=O)O (stereo not given) | 100% | 92% | 102% | 99.1% | 87.8% | 97.7% | 91.9% | 100% | 105% | 116% | 116% | 90.1% | 94.6% | 101% | 107% | 97.4% | 93.5% | 95.3% | 105% |
| COC1(OC)N=C(N)C2(C#N)C3(C(=O)Nc4ccccc43)C12C#N (stereo not given) | 81.6% | 62.5% | 105% | 104% | 73% | 80.7% | 104% | 94.3% | 116% | 68.2% | 85.3% | -3.2% (active) | 73.6% | 61% | 105% | 96.4% | 61.2% | 100% | – |
